Data from PubChem BioAssay (NCATS).
Results filed as inconclusive are left out. Calls of active or inactive are those of the source. Calls come from the whole dose curve; as a rule, active = well fitted cell-killing curve with a large enough effect; inconclusive = small, poorly fitted or top-dose-only effect, or effect the other way; inactive = flat fitted curve, though single readings scatter.

Tests used:
Experiment in all cases: Primary qHTS to identify gynecologic anti-cancer compounds using libraries of approved drugs and bioactive compounds (AID 1345084); note: nearly all actives have a fitted effect of over 55% in size
Settings in all cases: Gynecologic cancer cell panel viability, ATPlite luminescence, 48 h; series mostly up to 57.5 µM
OV90 = test system: OV90
Summary of the method: (§1)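 Five-concentration response, 48 h; readout is ATP-driven luciferase luminescence.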

PA-1 = test system: PA-1
Summary of the method: as §1

SKOV3 = test system: SKOV3
Summary of the method: as §1

Tov-21-G = test system: Tov-21-G
Summary of the method: as §1

Tov112D = test system: Tov112D
Summary of the method: as §1
% is set by controls: 0 for no effect and ±100 for the full control effect.

C=CC(C)(C)C12CC3C(=O)N4C(CC5(C(C)(C)C=C)c6ccccc6NC45)C(=O)N3C1Nc1ccccc12 (stereo not given)
inactive: Potency (OV90) | Potency (PA-1) | Potency (SKOV3) | Potency (Tov-21-G) | Potency (Tov112D)

C[C@@H](NC(=O)c1ccc(C#Cc2cccc(F)c2)cn1)C(C)(C)O
inactive: Potency (OV90) | Potency (PA-1) | Potency (SKOV3) | Potency (Tov-21-G) | Potency (Tov112D)

COc1nc2ccc(Br)cc2cc1[C@@H](c1ccccc1)[C@@](O)(CCN(C)C)c1cccc2ccccc12
inactive: Potency (OV90) | Potency (PA-1) | Potency (SKOV3) | Potency (Tov-21-G) | Potency (Tov112D)

O=c1[nH]c2ccccc2n1CCN1CCN(c2cccc(C(F)(F)F)c2)CC1
inactive: Potency (OV90) | Potency (PA-1) | Potency (SKOV3) | Potency (Tov-21-G) | Potency (Tov112D)

CC(F)(F)CN1CCOc2c(nn(-c3ccccc3Cl)c2-c2ccc(Cl)cc2)C1=O
inactive: Potency (OV90) | Potency (PA-1) | Potency (SKOV3) | Potency (Tov-21-G) | Potency (Tov112D)

C/C=C/CCC1Cc2cc(O)c(CCCC)c(O)c2C(=O)O1 (stereo not given)
inactive: Potency (OV90) | Potency (PA-1) | Potency (SKOV3) | Potency (Tov-21-G) | Potency (Tov112D)

OC1CCC(Nc2nc(-c3ccccc3)nc3[nH]ccc23)CC1 (stereo not given)
inactive: Potency (OV90) | Potency (PA-1) | Potency (SKOV3) | Potency (Tov-21-G) | Potency (Tov112D)

Fc1ccc(N2CCCCC2)c(NC(=S)c2ccncc2)c1
inactive: Potency (OV90) | Potency (PA-1) | Potency (SKOV3) | Potency (Tov-21-G) | Potency (Tov112D)

Cn1cc(-c2ccc(F)c(C(F)(F)F)c2)nc1C1CCN(c2ncnc3[nH]ncc23)CC1
inactive: Potency (OV90) | Potency (PA-1) | Potency (SKOV3) | Potency (Tov-21-G) | Potency (Tov112D)

CC1CCC(=O)CC(SCC(O)C(=O)O)CCC(=O)O1 (stereo not given)
inactive: Potency (OV90) | Potency (PA-1) | Potency (SKOV3) | Potency (Tov-21-G) | Potency (Tov112D)

COc1cc(C2OC(c3ccc(OC)c(OC)c3)C(C)C2C)ccc1O (stereo not given)
inactive: Potency (OV90) | Potency (PA-1) | Potency (SKOV3) | Potency (Tov-21-G) | Potency (Tov112D)

C/C=C/C=C/c1cc2c(C=O)c(O)c(CC=C(C)C)cc2o1
inactive: Potency (OV90) | Potency (PA-1) | Potency (SKOV3) | Potency (Tov-21-G) | Potency (Tov112D)

C#CCNCc1cc2cc(OCc3ccccc3)ccc2[nH]1
inactive: Potency (OV90) | Potency (PA-1) | Potency (SKOV3) | Potency (Tov-21-G) | Potency (Tov112D)

COc1ccc(N2CCN(C(=O)c3cc4c(s3)-c3ccccc3S(=O)(=O)C4)CC2)cc1
inactive: Potency (OV90) | Potency (PA-1) | Potency (SKOV3) | Potency (Tov-21-G) | Potency (Tov112D)

CC(C)c1c(O)ccc2c1CC[C@H]1C(C)(C)CCC[C@]21C
inactive: Potency (OV90) | Potency (PA-1) | Potency (SKOV3) | Potency (Tov-21-G) | Potency (Tov112D)

CC[C@@H]1C[C@]1(NC(=O)[C@@H]1C[C@@H]2CN1C(=O)[C@H](C(C)(C)C)NC(=O)OCC(C)(C)CCCCc1cccc3c1CN(C3)C(=O)O2)C(=O)NS(=O)(=O)C1CC1
inactive: Potency (OV90) | Potency (PA-1) | Potency (SKOV3) | Potency (Tov-21-G) | Potency (Tov112D)

C/C=C(/C=C(C)/C=C/C=C/C=C(\C)C(=O)C12OC1C(O)(CCO)NC2=O)C(=O)OC (stereo not given)
inactive: Potency (OV90) | Potency (PA-1) | Potency (SKOV3) | Potency (Tov-21-G) | Potency (Tov112D)

C/C(=C\CO[C@@H]1O[C@H](CO[C@H]2OC[C@](O)(CO)[C@H]2O)[C@@H](O)[C@H](O)[C@H]1O)C(C)(C)O
inactive: Potency (OV90) | Potency (PA-1) | Potency (SKOV3) | Potency (Tov-21-G) | Potency (Tov112D)

Cc1cccc(-c2[nH]ncc2-c2ccc(F)c(-c3cnn(CCO)c3)c2)n1
inactive: Potency (OV90) | Potency (PA-1) | Potency (SKOV3) | Potency (Tov-21-G) | Potency (Tov112D)

O=C([C@@H]1CCCN(c2ccc3[nH]c(C4(n5cc(Cl)cn5)CC4)nc3n2)C1)N1CCCC1
inactive: Potency (OV90) | Potency (PA-1) | Potency (SKOV3) | Potency (Tov-21-G) | Potency (Tov112D)

CCCN1CCC=C(c2cc(-c3ccc(C)cc3)no2)C1
inactive: Potency (OV90) | Potency (PA-1) | Potency (SKOV3) | Potency (Tov-21-G) | Potency (Tov112D)

CCC[C@H](N[C@H]1CCc2cc(F)cc(F)c2C1)C(=O)Nc1cn(C(C)(C)CNCC(C)(C)C)cn1
inactive: Potency (OV90) | Potency (PA-1) | Potency (SKOV3) | Potency (Tov-21-G) | Potency (Tov112D)

CC1(C=O)CCCC2(C)C1CCC13CC(CO)C(CCC12)C3 (stereo not given)
inactive: Potency (OV90) | Potency (PA-1) | Potency (SKOV3) | Potency (Tov-21-G) | Potency (Tov112D)

COc1ccc(OC)c(-c2ccc(NC(=O)c3ccncc3F)cc2)c1
inactive: Potency (OV90) | Potency (PA-1) | Potency (SKOV3) | Potency (Tov-21-G) | Potency (Tov112D)

C=CC(=O)N1CCN(C(=O)CNc2cc(-c3ccccc3Cl)c(Cl)cc2OC)CC1
inactive: Potency (OV90) | Potency (PA-1) | Potency (SKOV3) | Potency (Tov-21-G) | Potency (Tov112D)

Cc1nc(C#Cc2ccnc(Cl)c2)c(C)n1-c1ccc(OC(F)(F)F)cc1
inactive: Potency (OV90) | Potency (PA-1) | Potency (SKOV3) | Potency (Tov-21-G) | Potency (Tov112D)

Cc1nc(Nc2ccc(F)cc2)nc(N2CCc3ccccc3C2C)c1C (stereo not given)
inactive: Potency (OV90) | Potency (PA-1) | Potency (SKOV3) | Potency (Tov-21-G) | Potency (Tov112D)

CC(=O)[C@H]1CC[C@H]2[C@@H]3CC=C4C[C@@H](OS(=O)(=O)O)CC[C@]4(C)[C@H]3CC[C@]12C
inactive: Potency (OV90) | Potency (PA-1) | Potency (SKOV3) | Potency (Tov-21-G) | Potency (Tov112D)

O=C(c1ccccn1)N(Cc1cccs1)C1(C(=O)NC2CCCCC2)CCCCC1
inactive: Potency (OV90) | Potency (PA-1) | Potency (SKOV3) | Potency (Tov-21-G) | Potency (Tov112D)

COc1ccc(S(=O)(=O)Nc2cc(Cl)cc(Cl)c2OC)cc1N1CCNCC1
inactive: Potency (OV90) | Potency (PA-1) | Potency (SKOV3) | Potency (Tov-21-G) | Potency (Tov112D)

COc1cccc(CN(C(=O)CC(C)(C)C)[C@H]2C[C@H](C(=O)N3CCNCC3)N(Cc3ccc4c(c3)OCO4)C2)c1
inactive: Potency (OV90) | Potency (PA-1) | Potency (SKOV3) | Potency (Tov-21-G) | Potency (Tov112D)

Cc1nnc(-c2ccc(-c3ccc(C(=O)Nc4ccc(O)c(N5CCN(C)CC5)c4)cc3)c(C)c2)o1
inactive: Potency (OV90) | Potency (PA-1) | Potency (SKOV3) | Potency (Tov-21-G) | Potency (Tov112D)

CC(C)NC(=O)N1CC[C@H](N=C2Nc3cc(F)ccc3N(CC(F)F)c3ccc(Cl)cc32)C1
inactive: activity change, negative = cytotoxicity (OV90) 1.89% [at 11.6 µM] | activity change, negative = cytotoxicity (PA-1) -24.1% [at 11.6 µM] | activity change, negative = cytotoxicity (SKOV3) 18.3% [at 11.6 µM] | activity change, negative = cytotoxicity (Tov-21-G) -31.2% [at 11.6 µM] | activity change, negative = cytotoxicity (Tov112D) -4.53% [at 11.6 µM]

C=C(C(=O)OC[C@H]1O[C@@H](OC(=O)/C=C/c2ccccc2)[C@H](O)[C@@H](O)[C@@H]1O)C(O)CO (stereo not given in full)
inactive: Potency (OV90) | Potency (PA-1) | Potency (SKOV3) | Potency (Tov-21-G) | Potency (Tov112D)

COc1ccccc1N1CCN(CC[C@@](C)(C(=O)C2CCCCC2)c2ccccc2)CC1
inactive: Potency (OV90) | Potency (PA-1) | Potency (SKOV3) | Potency (Tov-21-G) | Potency (Tov112D)

C=C(C)C1CCC2(C(=O)O)CCC3(C)C(CCC4C5(C)C(C=O)C(O)C(C)(C)C5CCC43C)C12 (stereo not given)
inactive: Potency (OV90) | Potency (PA-1) | Potency (SKOV3) | Potency (Tov-21-G) | Potency (Tov112D)

COc1ccc(CN2CCN(CCCSc3cc(C(C)(C)C)c(O)c(C(C)(C)C)c3)CC2)c(OC)c1OC
inactive: activity change, negative = cytotoxicity (OV90) 3.61% [at 11.6 µM] | activity change, negative = cytotoxicity (PA-1) 1.3% [at 11.6 µM] | activity change, negative = cytotoxicity (SKOV3) 17.3% [at 11.6 µM] | activity change, negative = cytotoxicity (Tov-21-G) 7.27% [at 11.6 µM] | activity change, negative = cytotoxicity (Tov112D) 2.48% [at 11.6 µM]

Cc1cn2c(n1)Cc1ccc(Cl)cc1C(c1ccc(N)cc1)=N2
inactive: Potency (OV90) | Potency (PA-1) | Potency (SKOV3) | Potency (Tov-21-G) | Potency (Tov112D)

Cc1[nH]c2ccccc2c1CCNC(=O)c1cccs1
inactive: Potency (OV90) | Potency (PA-1) | Potency (SKOV3) | Potency (Tov-21-G) | Potency (Tov112D)

COc1ccc(CCO[C@@H]2O[C@H](CO[C@H]3OC[C@](O)(CO)[C@H]3O)[C@@H](OC(=O)/C=C/c3ccc(O)c(O)c3)[C@H](O[C@@H]3O[C@@H](C)[C@H](O)[C@@H](O)[C@H]3O)[C@H]2O)cc1OC
inactive: Potency (OV90) | Potency (PA-1) | Potency (SKOV3) | Potency (Tov-21-G) | Potency (Tov112D)

Fc1ccc2c(CCNCc3cccc(OCC(F)(F)C(F)F)c3)c[nH]c2c1
inactive: Potency (OV90) | Potency (PA-1) | Potency (SKOV3) | Potency (Tov-21-G) | Potency (Tov112D)

Cc1cc(F)ccc1-c1nc(NCCN=C(N)NC#N)nc2c1ccc(=O)n2-c1c(F)cccc1F
inactive: Potency (OV90) | Potency (PA-1) | Potency (SKOV3) | Potency (Tov-21-G) | Potency (Tov112D)

COc1ccc(NC(=O)c2ccc(C(=N)N(C)C)cc2)c(C(=O)Nc2ccc(Cl)cn2)c1
inactive: Potency (OV90) | Potency (PA-1) | Potency (SKOV3) | Potency (Tov-21-G) | Potency (Tov112D)

CC#C[C@@H](CC(=O)O)c1ccc(OCc2ccc(CN3CCC4(C=Cc5ccccc54)CC3)s2)cc1
inactive: Potency (OV90) | Potency (PA-1) | Potency (SKOV3) | Potency (Tov-21-G) | Potency (Tov112D)
